Data on 8 molecules can be found in ChEMBL document CHEMBL3988442, “University of Dundee, Small-Polar-MMV Screening Library” (2021).

For some of these results: Measured potencies and affinities stand elsewhere.

Common to all, as to design: scale not given: direction of the effect not stated beside the values
For assay [1], the target named is Protein translocase subunit SecA (Escherichia coli (strain K12)) (UniProt P10408). In words: Assay to Identify E. coli SecA ATPase Inhibitors. It counts as functional. The following applies: 30 µM.
For assay [2], the target named is T1, Ubiquitin-activating enzyme e1, putative (Leishmania donovani (strain BPK282A1)) (UniProt E9BSI1).
T1 sequence (whole entry): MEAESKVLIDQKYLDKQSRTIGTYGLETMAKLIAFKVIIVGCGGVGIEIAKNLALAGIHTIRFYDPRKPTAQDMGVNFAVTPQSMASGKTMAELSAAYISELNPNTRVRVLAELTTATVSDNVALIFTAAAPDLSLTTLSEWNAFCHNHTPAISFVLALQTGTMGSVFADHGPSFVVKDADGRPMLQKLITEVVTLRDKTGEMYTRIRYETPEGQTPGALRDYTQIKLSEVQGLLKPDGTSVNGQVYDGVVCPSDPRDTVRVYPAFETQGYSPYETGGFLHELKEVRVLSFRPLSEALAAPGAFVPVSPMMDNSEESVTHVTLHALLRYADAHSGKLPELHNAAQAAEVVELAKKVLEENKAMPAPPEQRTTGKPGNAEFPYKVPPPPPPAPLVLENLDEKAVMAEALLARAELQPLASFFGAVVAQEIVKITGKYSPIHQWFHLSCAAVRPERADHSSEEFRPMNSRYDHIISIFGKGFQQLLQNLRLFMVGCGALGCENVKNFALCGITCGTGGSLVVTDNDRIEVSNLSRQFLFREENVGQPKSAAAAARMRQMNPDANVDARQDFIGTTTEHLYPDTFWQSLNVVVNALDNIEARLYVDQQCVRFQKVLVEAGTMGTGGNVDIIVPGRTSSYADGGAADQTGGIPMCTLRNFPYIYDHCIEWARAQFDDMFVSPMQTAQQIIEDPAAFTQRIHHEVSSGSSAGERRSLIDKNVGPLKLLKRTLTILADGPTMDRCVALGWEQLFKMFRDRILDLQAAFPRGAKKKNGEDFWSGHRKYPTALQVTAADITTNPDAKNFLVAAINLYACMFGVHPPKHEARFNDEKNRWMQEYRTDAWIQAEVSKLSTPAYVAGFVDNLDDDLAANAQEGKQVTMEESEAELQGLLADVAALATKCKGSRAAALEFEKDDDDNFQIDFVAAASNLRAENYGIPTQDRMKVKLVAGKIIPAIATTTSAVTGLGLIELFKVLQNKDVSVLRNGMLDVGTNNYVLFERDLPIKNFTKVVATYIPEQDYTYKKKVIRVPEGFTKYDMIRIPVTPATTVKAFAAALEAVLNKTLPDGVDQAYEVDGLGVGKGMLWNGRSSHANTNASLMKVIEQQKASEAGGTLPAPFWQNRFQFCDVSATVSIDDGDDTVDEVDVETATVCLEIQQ
In words: Leishmania donovani Ubiquitin Activating Enzyme (LdE1). It counts as functional. The following applies: 30 µM.

In assay [3] the target is AMP-activated protein kinase, AMPK (Homo sapiens) (UniProt P54646+O43741+P54619+Q9UGJ0+Q9Y478+Q13131+Q9UGI9). In words: AMP-dependent Kinase enzyme assay. An in vitro enzyme assay that detects ADP turnover that is directly proportional to AMPK activity. This uses naive AMPK that is activated during the assay with MK-8722. The following applies: 30 µM. It counts as functional.

For assay [4], the target named is Sialic acid-binding Ig-like lectin 9 (Homo sapiens) (UniProt Q9Y336). Kind of assay: Hs-Siglec9 ALPHAscreen SOP 20170721. The following applies: 10 µM.
A further assay has as its system Trypanosoma cruzi. Kind of assay: Trypanosoma cruzi phosphomannomutase and mannose-1-phosphate guanylyltransferase assay. It is filed as functional. The following applies: 10 µM.
Assay [5] deals with T2, Arginase-2, mitochondrial (Homo sapiens) (UniProt P78540).
T2 sequence (whole entry): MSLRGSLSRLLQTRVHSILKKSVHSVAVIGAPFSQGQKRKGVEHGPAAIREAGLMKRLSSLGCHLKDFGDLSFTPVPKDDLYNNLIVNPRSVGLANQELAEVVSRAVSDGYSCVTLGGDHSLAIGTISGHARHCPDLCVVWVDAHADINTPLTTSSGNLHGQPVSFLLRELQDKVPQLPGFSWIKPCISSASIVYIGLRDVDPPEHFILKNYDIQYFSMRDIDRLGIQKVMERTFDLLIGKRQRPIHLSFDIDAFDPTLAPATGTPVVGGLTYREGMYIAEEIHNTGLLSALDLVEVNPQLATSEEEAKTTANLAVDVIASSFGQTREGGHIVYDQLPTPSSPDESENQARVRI
In words: in vitro enzyme assay to detect the production of urea directly proportional to the activity of Arginase II. Further: in the data most compounds retested in dose-response had high values. It is filed as functional. The following applies: 33.3 µM.

Assay [6] deals with T3, Proteasome subunit beta (Trypanosoma cruzi) (UniProt O96673).
T3 sequence (whole entry): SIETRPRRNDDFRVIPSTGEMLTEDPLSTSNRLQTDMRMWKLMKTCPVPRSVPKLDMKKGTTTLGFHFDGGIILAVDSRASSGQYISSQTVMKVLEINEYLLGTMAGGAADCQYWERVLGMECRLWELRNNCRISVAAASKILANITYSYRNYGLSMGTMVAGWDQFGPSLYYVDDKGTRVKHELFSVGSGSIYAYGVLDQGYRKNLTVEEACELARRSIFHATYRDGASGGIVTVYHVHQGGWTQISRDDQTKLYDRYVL
Kind of assay: Trypanosoma cruzi proteasome chymotrypsin-like activity (TcProtChymo) assay. Further: in the data most compounds retested in dose-response had high values. It is filed as functional. The following applies: 9.37 µM.

For a further assay, the species on record is Homo sapiens. In words: To identify inhibition of the IFN signalling (Jak-Stat) pathway via expression of an eGFP reporter gene under the control of an IFN-stimulated response element (ISRE) containing MxA promoter. It counts as functional. The following applies: 30 µM. (A reporter such as luciferase makes a cellular process visible.)
Assay [7] has as its target T4, Tyrosyl-tRNA synthetase, putative (Trypanosoma cruzi (strain CL Brener)) (UniProt Q4DSP6).
T4 sequence (whole entry): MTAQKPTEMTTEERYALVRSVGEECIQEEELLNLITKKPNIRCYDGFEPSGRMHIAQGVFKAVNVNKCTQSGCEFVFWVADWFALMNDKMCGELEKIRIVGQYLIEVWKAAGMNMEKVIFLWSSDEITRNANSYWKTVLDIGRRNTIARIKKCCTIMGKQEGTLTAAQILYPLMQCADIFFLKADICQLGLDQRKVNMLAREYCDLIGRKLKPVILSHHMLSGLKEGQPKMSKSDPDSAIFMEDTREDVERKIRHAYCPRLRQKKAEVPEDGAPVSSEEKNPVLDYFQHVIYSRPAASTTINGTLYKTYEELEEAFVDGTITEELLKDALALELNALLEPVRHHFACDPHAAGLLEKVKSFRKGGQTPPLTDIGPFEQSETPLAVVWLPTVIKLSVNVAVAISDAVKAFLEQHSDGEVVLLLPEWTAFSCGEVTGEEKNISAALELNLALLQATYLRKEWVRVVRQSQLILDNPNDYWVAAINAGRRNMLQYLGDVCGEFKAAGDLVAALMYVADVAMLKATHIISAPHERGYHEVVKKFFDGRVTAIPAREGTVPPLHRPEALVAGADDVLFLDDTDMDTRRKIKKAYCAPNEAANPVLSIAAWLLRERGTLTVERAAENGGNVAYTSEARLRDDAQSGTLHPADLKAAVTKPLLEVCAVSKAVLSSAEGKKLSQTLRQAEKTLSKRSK
In words: Trypanosoma cruzi tyrosyl tRNA synthetase (TcYRS) _High Tyrosine SOP. Further: in the data most compounds retested in dose-response had high values. It counts as functional. The following applies: 30 µM.

Assay [8] concerns the target T4, Tyrosyl-tRNA synthetase, putative (Trypanosoma cruzi (strain CL Brener)). In words: Trypanosoma cruzi tyrosyl tRNA synthetase (TcYRS) SOP. It is filed as functional. The following applies: 30 µM.
The target of assay [9] is Chromo domain-containing protein 1 (Saccharomyces cerevisiae (strain ATCC 204508 / S288c) (Baker's yeast)) (UniProt P32657). Kind of assay: ScCHD-1 Enzyme Inhibition Assay. Further: in the data most compounds retested in dose-response had high values. It counts as functional. The following applies: 30 µM.
Sequence of Chromo domain-containing protein 1 (Saccharomyces cerevisiae (strain ATCC 204508 / S288c) (Baker's yeast)) (P32657 whole entry, the tested form may be a part): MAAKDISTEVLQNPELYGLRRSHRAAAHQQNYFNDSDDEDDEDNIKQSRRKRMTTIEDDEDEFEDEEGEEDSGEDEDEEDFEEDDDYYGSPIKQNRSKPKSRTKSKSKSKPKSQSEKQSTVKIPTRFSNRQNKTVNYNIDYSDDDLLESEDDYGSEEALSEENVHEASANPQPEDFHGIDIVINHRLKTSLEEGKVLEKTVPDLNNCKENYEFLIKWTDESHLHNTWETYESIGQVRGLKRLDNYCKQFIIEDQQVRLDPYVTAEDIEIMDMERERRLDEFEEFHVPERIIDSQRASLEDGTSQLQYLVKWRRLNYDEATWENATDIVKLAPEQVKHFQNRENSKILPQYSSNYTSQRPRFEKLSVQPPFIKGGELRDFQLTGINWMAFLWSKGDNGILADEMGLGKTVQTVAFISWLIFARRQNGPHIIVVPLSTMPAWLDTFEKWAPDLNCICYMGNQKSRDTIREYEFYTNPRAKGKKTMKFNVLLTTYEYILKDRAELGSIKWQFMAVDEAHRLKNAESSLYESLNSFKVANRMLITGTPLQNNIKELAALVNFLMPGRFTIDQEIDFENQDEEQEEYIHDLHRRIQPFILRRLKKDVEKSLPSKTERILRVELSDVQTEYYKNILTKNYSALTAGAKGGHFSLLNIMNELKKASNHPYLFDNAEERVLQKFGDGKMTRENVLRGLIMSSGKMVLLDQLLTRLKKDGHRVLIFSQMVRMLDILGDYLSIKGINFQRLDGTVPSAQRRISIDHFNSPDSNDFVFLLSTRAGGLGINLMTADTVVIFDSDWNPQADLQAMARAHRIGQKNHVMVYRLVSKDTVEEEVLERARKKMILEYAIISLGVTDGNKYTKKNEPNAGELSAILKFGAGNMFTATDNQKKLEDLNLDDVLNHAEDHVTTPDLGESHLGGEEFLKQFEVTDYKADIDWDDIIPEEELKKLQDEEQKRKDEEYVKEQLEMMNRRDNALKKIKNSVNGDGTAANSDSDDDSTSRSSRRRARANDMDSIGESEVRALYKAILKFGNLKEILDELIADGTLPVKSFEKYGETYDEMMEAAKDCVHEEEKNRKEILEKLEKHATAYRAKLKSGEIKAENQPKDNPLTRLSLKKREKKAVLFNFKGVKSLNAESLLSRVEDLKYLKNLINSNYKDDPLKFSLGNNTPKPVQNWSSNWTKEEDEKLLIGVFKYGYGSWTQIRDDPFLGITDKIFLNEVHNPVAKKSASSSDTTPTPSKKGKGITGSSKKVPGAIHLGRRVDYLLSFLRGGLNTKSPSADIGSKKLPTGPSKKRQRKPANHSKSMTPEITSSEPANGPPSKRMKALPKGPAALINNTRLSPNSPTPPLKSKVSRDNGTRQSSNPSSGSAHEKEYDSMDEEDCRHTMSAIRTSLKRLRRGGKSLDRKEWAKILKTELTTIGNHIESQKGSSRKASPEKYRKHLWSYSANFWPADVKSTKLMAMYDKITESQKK

Sequence of Sialic acid-binding Ig-like lectin 9 (Homo sapiens) (Q9Y336 whole entry): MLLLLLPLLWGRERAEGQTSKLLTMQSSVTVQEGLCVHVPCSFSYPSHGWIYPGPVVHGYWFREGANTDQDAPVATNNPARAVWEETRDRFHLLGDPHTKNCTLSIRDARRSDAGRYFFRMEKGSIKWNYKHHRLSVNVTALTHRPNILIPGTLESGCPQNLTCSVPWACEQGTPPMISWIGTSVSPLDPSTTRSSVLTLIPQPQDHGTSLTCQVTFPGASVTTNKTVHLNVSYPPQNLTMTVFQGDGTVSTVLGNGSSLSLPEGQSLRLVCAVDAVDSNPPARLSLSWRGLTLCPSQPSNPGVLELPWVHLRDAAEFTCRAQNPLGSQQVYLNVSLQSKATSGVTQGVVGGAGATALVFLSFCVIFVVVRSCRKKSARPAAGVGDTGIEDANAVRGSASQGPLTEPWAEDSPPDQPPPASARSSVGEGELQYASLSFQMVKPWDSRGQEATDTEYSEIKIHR
Sequence of Protein translocase subunit SecA (Escherichia coli (strain K12)) (P10408 whole entry): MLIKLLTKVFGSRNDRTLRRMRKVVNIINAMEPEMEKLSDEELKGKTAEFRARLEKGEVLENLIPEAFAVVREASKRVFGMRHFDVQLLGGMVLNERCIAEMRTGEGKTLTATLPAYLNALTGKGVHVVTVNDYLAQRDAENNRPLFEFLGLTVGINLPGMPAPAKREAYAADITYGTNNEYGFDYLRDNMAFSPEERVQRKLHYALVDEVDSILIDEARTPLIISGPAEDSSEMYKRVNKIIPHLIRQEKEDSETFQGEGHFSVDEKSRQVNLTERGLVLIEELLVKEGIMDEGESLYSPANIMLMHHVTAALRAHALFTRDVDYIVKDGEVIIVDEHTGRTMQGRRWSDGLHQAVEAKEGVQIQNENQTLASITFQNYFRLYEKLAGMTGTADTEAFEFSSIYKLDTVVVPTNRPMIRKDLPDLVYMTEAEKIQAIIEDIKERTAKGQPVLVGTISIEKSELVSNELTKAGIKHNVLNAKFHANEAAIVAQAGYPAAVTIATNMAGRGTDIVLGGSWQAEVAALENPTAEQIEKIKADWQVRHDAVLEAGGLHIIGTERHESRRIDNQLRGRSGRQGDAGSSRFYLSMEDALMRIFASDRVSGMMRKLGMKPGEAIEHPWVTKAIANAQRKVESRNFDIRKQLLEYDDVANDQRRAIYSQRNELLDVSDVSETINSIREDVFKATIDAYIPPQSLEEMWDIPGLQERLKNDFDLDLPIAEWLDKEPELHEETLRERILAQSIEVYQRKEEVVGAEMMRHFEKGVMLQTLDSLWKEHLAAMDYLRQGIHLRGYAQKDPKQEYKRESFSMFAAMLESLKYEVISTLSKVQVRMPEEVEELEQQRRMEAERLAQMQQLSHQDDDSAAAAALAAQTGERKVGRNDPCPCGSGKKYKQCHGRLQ

As for `Fc1ccc(CN2CCCC(c3nnc(-c4cnccn4)o3)C2)cc1F` (stereo not drawn), the Percent Effect in assay [1] is -9.81%; in assay [2], 14.9%; in [3], -1.12%; in [4], 9.24%; in the assay on Trypanosoma cruzi it was -0.198%; in [5], -3.02%. The Percent Effect in [6] is 12%; in the assay listed under Homo sapiens, 1.34%; in [7] it was 6.45%; in assay [8] it was 14.3%; in assay [9], -26.6%.
Consider `C=C(C)COCCNC(=O)C1CCCN1C(C)=O` (stereo not drawn), for which the Percent Effect in assay [1] was -2.72%; in assay [2], 18.2%; in assay [3] it was -0.215%; in assay [4] it was 2.93%; in the assay with Trypanosoma cruzi, 7.3%; in assay [5], -1.78%. The Percent Effect is 5.41% in assay [6]; 6.11% in the assay filed under Homo sapiens; 5.83% in assay [7]; 21.9% in [8]; -8.29% in assay [9].
For `Cn1nccc1C(=O)N1CCOC(Cc2cccc(C(F)(F)F)c2)C1` (stereo not drawn), the Percent Effect in assay [1] was -6%; in assay [2], 0%; in [3] it was 0.696%; in assay [4], -3.79%; in the assay with Trypanosoma cruzi it was -3.99%; in [5] it was -0.521%. Besides, the Percent Effect was 4.18% in [6]; 12.7% in the assay listed under Homo sapiens; 3.83% in [7]; 3.7% in assay [8]; 2.23% in assay [9].
As to `CCN(C(c1cccnc1)c1ccc2c(c1)CCO2)S(C)(=O)=O` (stereo not drawn), the Percent Effect was -3.35% in assay [1]; 5.48% in assay [2]; -1.35% in [3]; 6.82% in assay [4]; 6.75% in the assay with Trypanosoma cruzi; -6.79% in [5]. For the same molecule, the Percent Effect in [6] was 3.17%; in the assay listed under Homo sapiens it was 4.95%; in [7], 1.04%; in assay [8], 8.64%; in assay [9] it was -2.4%.
As to `Cc1nccn1C1CCCN(C(=O)C2=NN(C)C(=O)CC2)C1` (stereo not drawn), the Percent Effect in assay [1] was -0.962%; in assay [2] it was 18.9%; in [3] it was 2.88%; in assay [4], -10.1%; in the assay on Trypanosoma cruzi, -3.68%; in [5], -4.81%. Also, the Percent Effect in assay [6] was 20.9%; in the assay filed under Homo sapiens, 23.8%; in [7] it was 4.43%; in assay [8] it was 6.17%; in [9], -3.99%.
`CCCN1C(=O)CC(N2CCN(c3ccc(F)cc3)CC2)C1=O` (stereo not drawn): the Percent Effect in [1] was -0.321%; in [2], 13.2%; in assay [3], 5.3%; in assay [4], -9.41%; in the assay on Trypanosoma cruzi, -3.99%; in assay [5] it was -7.1%. Besides, the Percent Effect is 11.6% in assay [6]; 11.5% in the assay filed under Homo sapiens; 0% in assay [7]; 7.79% in assay [8]; -5.52% in [9].
For the molecule `O=C(CC1CN(Cc2ccccc2)CCO1)NC1CCCC1` (stereo not drawn), the Percent Effect was -6.09% in assay [1]; 24.3% in assay [2]; -1.42% in assay [3]; 7.65% in assay [4]; 7.62% with Trypanosoma cruzi; 8.33% in assay [5]. Besides, the Percent Effect in [6] is 7.35%; in the assay listed under Homo sapiens, 15.4%; in assay [7], 7.92%; in [8], 23.2%; in assay [9], -6.96%.
Regarding `O=C(Nc1ccc(F)cc1)N1C[C@H]2C[C@H](C(=O)N3CCOCC3)[C@@H](C1)O2`, the Percent Effect in [1] was -1.74%; in assay [2], 7.79%; in [3] it was 3.92%; in assay [4], 3.78%; in the assay on Trypanosoma cruzi it was 0.493%; in [5], 4.52%. For the same molecule, the Percent Effect in [6] is 2.44%; in the assay filed under Homo sapiens, 29.3%; in assay [7], 4.23%; in [8], 14.1%; in [9] it was -6.94%.
